Only some compounds are listed: those with a hit (about 1.4% of all), similar ones and a draw of the others.
ugtP null kill – growth inhibition of S. aureus ugtP deletion strain; S. aureus RN4220 ugtP deletion, OD600 growth, 16 h; growth inhibition, % (test concentration not listed); 0.54% of 330,000 active; AID 1259309; in the data active = growth inhibition above about 68%;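 also: plate controls were untreated wells for no effect and antibiotic for full effect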
BJeLR lethal – BJeLR cell viability loss; inhibition, % (concentration not given with the values); BJeLR (HRASV12) viability, CellTiter-Glo ATP luminescence, 48 h; 0.17% of 300,000 active; in the data active = inhibition above about 50%
RN4220 kill – kills Staphylococcus aureus RN4220; S. aureus RN4220 growth, OD600, 16 h; inhibition, % (test concentration not listed); 0.33% of 330,000 active; AID 1259311; in the data active = inhibition above about 85%;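 also: plate controls were untreated cells for no effect and reference antibiotic for full effect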
PrPC TRFRET – reduces human prion protein on the cell surface | P04156 | cell surface PrPC, TR-FRET read-out | inhibition, % at 13.8 µM | 0.43% of 370,000 active | AID 720596; in the data active = inhibition above about 24%; also: 0% = median of the test wells and 100% = reference compound wells
VHR inh abs – blocks human VHR1 dual specificity phosphatase. recombinant VHR phosphatase, pNPP absorbance. inhibition, % at 13.3 µM. 0.52% of 290,000 active; in the data active = inhibition above about 50%
SARS 3CLpro inh – SARS-CoV 3CLpro protease inhibition. inhibition, % at 6 µM. recombinant SARS-CoV 3CLpro, quenched FRET peptide cleavage. P0C6X7. 0.14% of 290,000 active. AID 1706; in the data active = inhibition above about 12%
PrPC TRFRET cf – cell surface PrPC inhibition, TR-FRET confirmation; shares compounds with PrPC TRFRET; cell surface PrPC level; AID 743200; inhibition, % at 13.8 µM; 65% of 1,500 active; in the data active = inhibition above about 25%
LD9 cytotox – kills or reduces viability of LD9 cells in PrPc counter-screen; LD9 cells cytotoxicity, luminescence viability; shares compounds with PrPC TRFRET; inhibition, % at 13.8 µM; 29% of 1,500 active; in the data active = inhibition above about 9.5%
Numbers without * were called inactive; / = not tested or not shown.

SMILES	ugtP null kill	BJeLR lethal	RN4220 kill	PrPC TRFRET	VHR inh abs	SARS 3CLpro inh	PrPC TRFRET cf	LD9 cytotox
CC(=O)c1ccc(NC(=O)Nc2ccc(Cl)cc2)cc1	-28	7	-6	28*	6	-1	24	1
COc1ccc(OC)c(-c2cc(C(=O)Nc3ccc(F)cc3F)no2)c1	-5	6	1	7	50	3	/	/
COc1ccc(C(C)=O)cc1CSc1nnc(-c2ccc(Cl)cc2)n1-c1ccccc1	4	-3	10	56*	7	-6	24	-3
O=S(=O)(C=Cc1ccccc1)Nc1cccc(S(=O)(=O)NC2=NCCC2)c1	-3	/	9	/	/	/	/	/
COc1cccc(C=C(C(=O)OCC(=O)NCC2CCCO2)c2ccccc2)c1 (centres undefined)	1	/	5	/	/	/	/	/
CCN(CC)S(=O)(=O)c1ccc2c(c1)nc(CCC(=O)OCC(=O)Nc1cc(Cl)cc(Cl)c1)n2C	/	-1	/	28*	4	-1	2	-1
CC=C(C)C(=O)OC1c2cc3c(c4c2[C@@]2(CO4)C(=O)C(OC)=C(OC)C=C2CC(C)C1C)OCO3 (some centres undefined)	-8	/	9	/	/	/	/	/
C#Cc1ccc(C2C=C(C(=O)O)OC(OCC)C2CCCO)cc1 (centres undefined)	3	/	2	/	/	/	/	/
S=C1NC2=C(C(c3ccc(Br)cc3)N1)N1CCC2CC1 (centres undefined)	-4	4	0	26*	17	-8	25*	0
N#CC1=C(N)Oc2cc(N)ccc2C1c1ccc(Cl)cc1 (centres undefined)	-10	2	9	-4	-9	1	/	/
Cc1ccc(Cn2ccc(NC(=O)c3cc(-c4ccc5c(c4)OCO5)on3)n2)cc1	0	-3	3	/	26	6	/	/
O=C(O)C1C(O)CCC2CN3CCc4c([nH]c5ccccc45)C3CC21 (centres undefined)	18	/	8	/	/	/	/	/
COC(=O)c1cc(C)sc1NC(=O)C1CC=CCC1C(=O)O (centres undefined)	-5	-7	5	35*	-10	-7	44*	-3
COc1cccc(N2CCN(c3ncnc4c3[nH]c3ccccc34)CC2C)c1 (centres undefined)	/	10	/	55*	35	-4	75*	90*
CCOc1ccc(N2C(=O)/C(=C/c3ccc(C)o3)C(=O)NC2=S)cc1	-3	0	0	-5	-6	6	/	/
CC1(C)[C@@H](O)CC[C@]2(C)[C@H]3C(=O)C=C4[C@@H]5C[C@@](C)(C(=O)O)CC[C@]5(C)CC[C@@]4(C)[C@]3(C)CC[C@@H]12	/	-1	/	5	-3	-1	/	/
CCn1cc(C(=O)O)c(=O)c2cnc(N3CCN(C(=S)NC(=O)c4ccc(F)c(F)c4)CC3)nc21	14	8	11	4	22	-4	/	/
CC1CN(S(=O)(=O)c2ccc(C(=O)Nc3nnc(-c4ccccn4)o3)cc2)CC(C)O1 (centres undefined)	-5	2	8	-2	-13	0	/	/
Cc1cccc(-n2ncc3c(NCc4cccs4)ncnc32)c1	-7	-2	-10	27*	7	3	9	-2
CCOC(=O)NC(=O)CSc1ccc2ccccc2n1	1	-4	0	49*	48	0	49*	-9
NCCCCC1CNC(=O)C(=O)N1CCc1cc(C(F)(F)F)cc(C(F)(F)F)c1 (centres undefined)	2	/	3	/	/	/	/	/
Cc1ccc(C(=O)Nc2cccc(C(=O)NCc3ccco3)c2)cc1	-4	3	-1	39*	-12	2	22	17*
NC(=O)c1cc(NC(=O)c2ccc(NS(=O)(=O)c3cccs3)cc2)cc(C(N)=O)c1	-4	-1	4	33*	23	1	35*	4
C=CCOC(=O)C1=CC(c2ccccc2)C(CCCO)C(OCC)O1 (centres undefined)	2	/	6	/	/	/	/	/
c1csc(CNc2nc(NCC3CCCCC3)c3sccc3n2)c1	/	/	/	26*	/	/	26*	14*
SMILES	ugtP null kill	BJeLR lethal	RN4220 kill	PrPC TRFRET	VHR inh abs	SARS 3CLpro inh	PrPC TRFRET cf	LD9 cytotox
CCN1/C(=C/C=C/c2oc3ccc(-c4ccccc4)cc3[n+]2CC)Oc2ccc(-c3ccccc3)cc21	100*	80*	97*	43*	6	-165	56*	64*
COc1ccc(-n2nnnc2CNC(=O)C2CC(=O)N(c3ccc(F)cc3)C2)cc1 (centres undefined)	/	/	/	31*	/	/	3	-3
COc1ccc(CC(N)=NOC(=O)Cc2ccccc2)cc1OC	1	/	7	/	/	/	/	/
CC(C)(C)OC(=O)N1CCCC1CO (centres undefined)	-4	/	4	/	/	/	/	/
CCOC(=O)C(C)Sc1nc(-c2ccco2)cc(C(F)(F)F)c1C#N (centres undefined)	10	3	2	33*	-7	-2	49*	-1
O=C1CCCC=CCC(CC(=O)N(CCO)Cc2ccccc2)C(=O)NCCO1 (centres undefined)	-5	/	5	/	/	/	/	/
O=C(O)CCCCCCC1C(=O)NC(=O)N1CCC(O)C1CCCCC1 (centres undefined)	-4	7	2	27*	24	-3	19	-8
CC1=NN(C(C#N)c2ccccc2O)C(C)(C)C1 (centres undefined)	-5	1	1	0	12	6	/	/
O=C(NCc1ccco1)c1cccc(NC(=O)c2ccccc2)c1	3	-3	2	27*	-1	-8	28*	9
Cc1cccc2cc(C(c3nnnn3Cc3ccccc3)N3CCN(c4ccccc4)CC3)c(=O)[nH]c12 (centres undefined)	-1	5	3	59*	-8	-3	3	-2
CCOc1ccc(CCNC(=O)C2CCCN(S(=O)(=O)N3CCCCC3)C2)cc1OCC (centres undefined)	/	/	/	3	/	/	/	/
CC(C)CCCN1C(Nc2ccccc2)=NCC1C (centres undefined)	1	/	7	/	/	/	/	/
O=C(CSc1nnc(NC(=O)c2ccccc2F)s1)NCc1ccc(F)cc1	2	13	-8	35*	-7	-5	9	-8
CC1NC(=O)C(CCCN=C(N)N)NC(=O)c2cc([N+](=O)[O-])cc(I)c2NCCCC(C(N)=O)NC1=O (centres undefined)	3	/	3	/	/	/	/	/
COc1ccc(C(=O)N/N=C/c2cccc3cccnc23)cc1	/	-3	/	18	20	-2	/	/
CCOC(=O)C1C2COc3ccc(Cl)cc3C2N2C(=O)CNC(=O)[C@@]12C (some centres undefined)	-2	/	3	/	/	/	/	/
Cc1cc(C)cc(NC(=O)c2cccn2-c2ncc(C(F)(F)F)cc2Cl)c1	20	17	-9	32*	31	5	17	2

Source: PubChem BioAssay (several laboratories)
